The results in this text go back to PubChem BioAssay (Tox21).

Results filed as inconclusive are left out. Where a call stands in place of a potency, no number is given. Active and inactive are the calls of the source. The call rests on the fitted dose curve.

Sequence of Acetylcholinesterase (Homo sapiens) (P22303 whole entry, looked up): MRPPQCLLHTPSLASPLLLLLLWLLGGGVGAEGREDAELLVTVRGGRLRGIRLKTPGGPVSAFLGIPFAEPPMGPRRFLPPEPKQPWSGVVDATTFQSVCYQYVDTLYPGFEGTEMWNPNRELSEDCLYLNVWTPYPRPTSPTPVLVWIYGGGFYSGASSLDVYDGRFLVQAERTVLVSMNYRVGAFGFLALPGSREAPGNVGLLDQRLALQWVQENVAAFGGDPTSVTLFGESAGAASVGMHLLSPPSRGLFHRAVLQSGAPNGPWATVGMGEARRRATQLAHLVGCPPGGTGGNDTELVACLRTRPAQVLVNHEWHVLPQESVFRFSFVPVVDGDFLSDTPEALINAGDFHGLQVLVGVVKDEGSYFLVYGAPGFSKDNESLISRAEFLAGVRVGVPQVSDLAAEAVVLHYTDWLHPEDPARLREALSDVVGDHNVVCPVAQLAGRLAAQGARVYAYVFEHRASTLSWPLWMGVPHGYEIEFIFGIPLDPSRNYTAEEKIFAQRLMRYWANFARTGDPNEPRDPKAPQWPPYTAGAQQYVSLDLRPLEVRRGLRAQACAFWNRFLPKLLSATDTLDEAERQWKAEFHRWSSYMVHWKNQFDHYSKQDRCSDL

The target in the first assay is Acetylcholinesterase (Homo sapiens) (UniProt P22303). In words: Acetylcholinesterase (AChE) small molecule antagonists: colormetric cell-based qHTS assay (AID 1347395). Further: nearly all actives have a fitted effect of over 30% in size. The following applies: SH-SY5Y cells AChE activity, colorimetric (Ellman); series mostly up to 115 µM. Put shortly:
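Cells (SH-SY5Y, 2,000 per well) are seeded and left overnight at 37 C. Compound is added for 30 min, then DTNB and acetylthiocholine for a further 90 min at 37 C before absorbance-based thiocholine detection.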
(In general: In qHTS, concentration-response curves come from the screen itself.)
Consider `O=C1O[C@H]([C@@H](O)CO)C(O)=C1O`, for which the Potency result was “inactive”.

`O=C(CCCCC(=O)Nc1c(I)cc(I)c(C(=O)O)c1I)Nc1c(I)cc(I)c(C(=O)O)c1I`: the Potency result was “inactive”.

For `OC[C@H]1O[C@@H](O[C@H]2[C@H](O)[C@@H](O)[C@H](O)O[C@@H]2CO)[C@H](O)[C@@H](O)[C@H]1O`, the Potency entry was “inactive”.

On to `CC(=O)CC(C)(C)C1CCCCC1`, for which the Potency entry was “inactive”.

As to `CC(=O)C(=O)O`, the Potency entry was “inactive”.

Turning to `CCCCCCCCCCCCOCCOCCOCCOCCOCCOCCOCCOCCOCCO`, the Potency result is “inactive”.

Regarding `CCCCC(CC)COS(=O)(=O)O` (stereo not given), the Potency entry is “inactive”.

Turning to `C=C1CC/C=C(\C)CC[C@@H]2[C@@H]1CC2(C)C`, the Potency result was “inactive”.

With `NC(=O)Cc1cccc2ccccc12`, the Potency entry is “inactive”.

For the compound `CC(C)c1ccc(C(=O)N=C(N)N)cc1S(C)(=O)=O`, the compound was called inactive.

As to `CC(C)CCOCCC(C)C`, the Potency result is “inactive”.

Take `CNC(=O)CN(CCN(CCN(CC(=O)[O-])CC(=O)NC)CC(=O)[O-])CC(=O)[O-].O.[Gd+3]`: the Potency entry was “inactive”.

Regarding `CC(=O)c1ccc(C)cc1`, the Potency result is “inactive”.

Consider `C[C@](N)(Cc1ccc(O)cc1)C(=O)O`, for which the activity, negative = inhibition is -0.0506% [at 10.5 µM] (inactive).

For the compound `COc1ccc(C)cc1[N+](=O)[O-]`, the Potency entry was “inactive”.

With `O[C@@H]([C@H](O)[C@H](O)CBr)[C@H](O)CBr`, the Potency result is “inactive”.

Take `Clc1ccccn1`: the Potency entry is “inactive”.

`CCOc1ccccc1C(N)=O`: the Potency result is “inactive”.

Turning to `CC(C)C(=O)c1c(C(C)C)nn2ccccc12`, the Potency entry is “inactive”.

For the compound `NS(=O)(=O)c1cc2c(cc1Cl)NC=NS2(=O)=O`, the Potency result is “inactive”.

With `Cc1cccc(C(=O)O)c1`, the Potency result is “inactive”.

Consider `N[C@@H](Cc1cc(I)c(Oc2ccc(O)c(I)c2)c(I)c1)C(=O)O`, for which the Potency entry is “inactive”.

On to `CCCCC(CC)COC(=O)COc1ccc(Cl)cc1Cl` (stereo not given), for which the Potency result was “inactive”.

On to `CC(C)OCC1CO1` (stereo not given), for which the Potency result was “inactive”.

As to `CCOC(=O)C(C#N)=C(c1ccccc1)c1ccccc1`, the Potency entry was “inactive”.

For the compound `CC(C)(C)c1ccc(O)c(C(C)(C)C)c1`, the Potency entry was “inactive”.

As to `OCCOCCOCCO`, the Potency result is “inactive”.

As for `CC(=O)CCCCn1c(=O)c2c(ncn2C)n(C)c1=O`, the Potency result was “inactive”.

Consider `NCCc1ccn[nH]1`, for which the Potency result is “inactive”.

For the compound `O=c1[nH]c(=O)n([C@H]2C[C@H](O)[C@@H](CO)O2)cc1F`, the Potency result was “inactive”.

In the case of `CC1(C)[C@@H]2CC[C@]3(C2)[C@@H]1C(=O)CCC3(C)C`, the Potency entry was “inactive”.

With `O=C(Nc1ccc(Cl)c(Cl)c1)C1CC1`, the Potency entry is “inactive”.

With `CC1=NN(c2cc(S(=O)(=O)O)ccc2Cl)C(=O)C1N=Nc1ccccc1` (stereo not given), the Potency entry is “inactive”.

For the compound `CC/C(C)=N\O[Si](C)(O/N=C(\C)CC)O/N=C(\C)CC`, the Potency entry was “inactive”.

As to `CC(C)(C)c1ccc(S)cc1`, the Potency entry was “inactive”.

In the case of `CCCCCCCC(=O)OCCCCCC`, the Potency entry was “inactive”.

As to `C=C(C)C(=O)OCCOC1CC2CC1C1C=CCC21` (stereo not given), the Potency entry was “inactive”.

`Oc1cccc(-c2c3nc(c(-c4cccc(O)c4)c4ccc([nH]4)c(-c4cccc(O)c4)c4nc(c(-c5cccc(O)c5)c5ccc2[nH]5)CC4)C=C3)c1`: the Potency entry was “inactive”.

Turning to `CC1(C)CC(N)CC(C)(CN)C1` (stereo not given), the Potency entry was “inactive”.

Take `CCCCCCCCCCCCO`: the Potency entry is “inactive”.

The target is the same in a further assay. The assay can be described thus: Acetylcholinesterase (AChE) small molecule antagonists: enzyme-based qHTS assay (AID 1347397). Further: nearly all actives have a fitted effect of over 55% in size. The following applies: Potency: AChE enzyme activity inhibition; outcome: AChE enzyme activity inhibition; series mostly up to 115 µM. In short, it runs like this:
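Compound or DMSO vehicle was pin-transferred onto recombinant human AChE (50 mU/mL as dispensed) and left 30 min at room temperature. Acetylthiocholine with DTNB then started the reaction, read colorimetrically 10 min later.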
For `O=C1O[C@H]([C@@H](O)CO)C(O)=C1O`, the Potency result is “inactive”.

In the case of `O=C(CCCCC(=O)Nc1c(I)cc(I)c(C(=O)O)c1I)Nc1c(I)cc(I)c(C(=O)O)c1I`, the Potency result was “inactive”.

As to `OC[C@H]1O[C@@H](O[C@H]2[C@H](O)[C@@H](O)[C@H](O)O[C@@H]2CO)[C@H](O)[C@@H](O)[C@H]1O`, the Potency entry is “inactive”.

Consider `CC(=O)CC(C)(C)C1CCCCC1`, for which the Potency entry is “inactive”.

With `CC(=O)C(=O)O`, the Potency result was “inactive”.

For the compound `CCCCCCCCCCCCOCCOCCOCCOCCOCCOCCOCCOCCOCCO`, the Potency result is “inactive”.

In the case of `CCCCC(CC)COS(=O)(=O)O` (stereo not given), the Potency result is “inactive”.

On to `C=C1CC/C=C(\C)CC[C@@H]2[C@@H]1CC2(C)C`, for which the Potency entry was “inactive”.

Turning to `NC(=O)Cc1cccc2ccccc12`, the Potency result was “inactive”.

Turning to `CC(C)c1ccc(C(=O)N=C(N)N)cc1S(C)(=O)=O`, the result was inactive.

As for `CC(C)CCOCCC(C)C`, the Potency result is “inactive”.

On to `CNC(=O)CN(CCN(CCN(CC(=O)[O-])CC(=O)NC)CC(=O)[O-])CC(=O)[O-].O.[Gd+3]`, for which the Potency entry is “inactive”.

Regarding `CC(=O)c1ccc(C)cc1`, the Potency result was “inactive”.

In the case of `C[C@](N)(Cc1ccc(O)cc1)C(=O)O`, the activity change, negative = inhibition is 0.139% [at 10.5 µM] (inactive).

For the compound `COc1ccc(C)cc1[N+](=O)[O-]`, the Potency entry was “inactive”.

For the compound `O[C@@H]([C@H](O)[C@H](O)CBr)[C@H](O)CBr`, the Potency result is “inactive”.

On to `Clc1ccccn1`, for which the Potency entry was “inactive”.

Consider `CCOc1ccccc1C(N)=O`, for which the Potency result was “inactive”.

As for `CC(C)C(=O)c1c(C(C)C)nn2ccccc12`, the Potency result was “inactive”.

Regarding `NS(=O)(=O)c1cc2c(cc1Cl)NC=NS2(=O)=O`, the Potency entry is “inactive”.

For the compound `Cc1cccc(C(=O)O)c1`, the Potency entry was “inactive”.

For `N[C@@H](Cc1cc(I)c(Oc2ccc(O)c(I)c2)c(I)c1)C(=O)O`, the Potency entry is “inactive”.

For the compound `CCCCC(CC)COC(=O)COc1ccc(Cl)cc1Cl` (stereo not given), the Potency entry is “inactive”.

As to `CC(C)OCC1CO1` (stereo not given), the Potency entry was “inactive”.

With `CCOC(=O)C(C#N)=C(c1ccccc1)c1ccccc1`, the Potency entry is “inactive”.

Turning to `CC(C)(C)c1ccc(O)c(C(C)(C)C)c1`, the Potency result is “inactive”.

With `OCCOCCOCCO`, the Potency result was “inactive”.

As to `CC(=O)CCCCn1c(=O)c2c(ncn2C)n(C)c1=O`, the Potency result is “inactive”.

Regarding `NCCc1ccn[nH]1`, the Potency result was “inactive”.

As to `O=c1[nH]c(=O)n([C@H]2C[C@H](O)[C@@H](CO)O2)cc1F`, the Potency result is “inactive”.

Turning to `CC1(C)[C@@H]2CC[C@]3(C2)[C@@H]1C(=O)CCC3(C)C`, the Potency entry is “inactive”.

Take `O=C(Nc1ccc(Cl)c(Cl)c1)C1CC1`: the Potency result is “inactive”.

`CC1=NN(c2cc(S(=O)(=O)O)ccc2Cl)C(=O)C1N=Nc1ccccc1` (stereo not given): the Potency result is “inactive”.

On to `CC/C(C)=N\O[Si](C)(O/N=C(\C)CC)O/N=C(\C)CC`, for which the Potency entry was “inactive”.

`CC(C)(C)c1ccc(S)cc1`: the Potency result is “inactive”.

As to `CCCCCCCC(=O)OCCCCCC`, the Potency result is “inactive”.

In the case of `C=C(C)C(=O)OCCOC1CC2CC1C1C=CCC21` (stereo not given), the Potency result was “inactive”.

As for `Oc1cccc(-c2c3nc(c(-c4cccc(O)c4)c4ccc([nH]4)c(-c4cccc(O)c4)c4nc(c(-c5cccc(O)c5)c5ccc2[nH]5)CC4)C=C3)c1`, the Potency result is “inactive”.

On to `CC1(C)CC(N)CC(C)(CN)C1` (stereo not given), for which the Potency entry was “inactive”.

For `CCCCCCCCCCCCO`, the Potency result was “inactive”.
